DAX1 inh-1: DAX1 (NR0B1) inhibitors, primary screen, cell-based, HEK293, Gal4-DAX1, luciferase luminescence | Nuclear receptor subfamily 0 group B member 1 (Homo sapiens), P51843 | HEK293 Gal4-DAX1 luciferase reporter | inhibition, % at 6.75 µM | 340,000 tested, 0.99% active;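 active = inhibition above the mean over all tested compounds plus 3 SD, cut at about 4.2% in these data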;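 also: 0% = DAX1-transfected cells with DMSO and 100% = empty-vector control cells with DMSO; inhibition shows as a rise in luminescence from relieved DAX1 repression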
hcDAF12 agonist: H. contortus DAF-12 nuclear receptor activators, primary screen, cell-based, luminescence, HEK293, lit1-tk-luc reporter. activation, % at 6.8 µM. 370,000 tested, 1.4% active. HEK293 hcDAF-12 lit1-tk-luc reporter; 0% DMSO, 100% Δ7-dafachronic acid;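 active = activation above the mean of all tested compounds plus 3 SD, cut at about 5.5% in these data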;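 also: 100% = response to 3 µM Δ7-dafachronic acid high control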
AHR activator: AHR activators, primary screen, cell-based, luminescence, luciferase reporter, human; AHR-responsive luciferase reporter cells; activation, % at 5 µM; 320,000 tested, 2.5% active; AID 2796, 2010; in the data active = activation above about 47%;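 also: 0% = vehicle wells and 100% = reference agonist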
Target sequence (P35869 whole entry, looked up): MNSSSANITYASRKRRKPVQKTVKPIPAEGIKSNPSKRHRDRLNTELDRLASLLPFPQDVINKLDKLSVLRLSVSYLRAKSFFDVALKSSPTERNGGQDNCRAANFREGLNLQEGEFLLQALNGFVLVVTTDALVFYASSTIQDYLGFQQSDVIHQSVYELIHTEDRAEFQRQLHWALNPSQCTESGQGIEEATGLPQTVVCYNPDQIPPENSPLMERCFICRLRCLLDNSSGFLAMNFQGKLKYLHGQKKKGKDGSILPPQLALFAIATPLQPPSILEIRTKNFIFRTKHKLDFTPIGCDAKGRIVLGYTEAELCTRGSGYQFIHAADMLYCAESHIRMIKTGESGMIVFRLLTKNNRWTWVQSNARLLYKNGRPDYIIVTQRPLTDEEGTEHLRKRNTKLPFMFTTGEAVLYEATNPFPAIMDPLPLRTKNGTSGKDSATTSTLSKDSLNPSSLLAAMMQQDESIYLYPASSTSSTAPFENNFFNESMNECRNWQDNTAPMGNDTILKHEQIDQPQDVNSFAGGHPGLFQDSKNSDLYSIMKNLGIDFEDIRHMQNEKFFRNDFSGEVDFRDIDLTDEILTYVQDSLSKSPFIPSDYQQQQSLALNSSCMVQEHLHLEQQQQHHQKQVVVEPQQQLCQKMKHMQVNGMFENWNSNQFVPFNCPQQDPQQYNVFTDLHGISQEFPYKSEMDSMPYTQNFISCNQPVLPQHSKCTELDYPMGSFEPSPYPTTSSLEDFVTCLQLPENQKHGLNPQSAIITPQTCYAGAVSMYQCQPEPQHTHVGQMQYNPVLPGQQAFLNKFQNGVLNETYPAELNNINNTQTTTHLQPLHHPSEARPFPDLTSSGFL
hgDAF12 agonist: H. glycines DAF-12 receptor agonists, primary screen, cell-based, luminescence, HEK293, GAL4 fusion, UAS-luciferase; HEK293 GAL4-hgDAF12 UAS-luciferase reporter, agonist luminescence; normalized to butyrate control; activation, % at 6.8 µM; 370,000 tested, 1.8% active; AID 687014, 2013;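 active = activation above a cutoff set at the mean of all screened compounds plus 3 SD, cut at about 10% in these data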;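 also: 0% = DMSO wells and 100% = sodium butyrate wells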
ssDAF12 agonist: S. stercoralis DAF-12 nuclear receptor activators, primary screen, cell-based, luminescence, HEK293, GRIP1 co-expression, lit1-tk-luc. Nuclear hormone receptor DAF-12 (Strongyloides stercoralis). HEK293 ssDAF-12/GRIP1 lit1-tk-luc reporter; % of 3 µM dafachronic acid response. activation, % at 6.8 µM. 370,000 tested, 1% active;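 active = activation above the mean over all tested compounds plus 3 SD, cut at about 0.9% in these data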;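 also: 0% = DMSO-only wells and 100% = 3 µM delta7-dafachronic acid wells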
DAX1 inh-2: DAX1 (NR0B1) inhibitors on StAR promoter, primary screen, cell-based, luminescence, SF-1 (NR5A1), full-length DAX-1. HEK293T StAR-luciferase reporter, SF-1/DAX-1 repression relief. inhibition, % at 6.8 µM. 370,000 tested, 1.1% active;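 active = inhibition above the mean over all tested compounds plus 3 SD, cut at about 3.6% in these data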;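 also: 0% = DAX-1 cells with DMSO and 100% = cells lacking DAX-1 with DMSO; higher inhibition means more luminescence from relief of DAX-1 repression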
Numbers without * were called inactive; . = not tested or not shown. Compounds with a hit are over-represented: about 5.7% of the library has one in this group of screens.

SMILES	DAX1 inh-1	hcDAF12 agonist	AHR activator	hgDAF12 agonist	ssDAF12 agonist	DAX1 inh-2
O=C(CSc1nc2ccccc2c(=O)n1NC(=O)c1ccccc1)c1ccccc1	2.6	4.5	1.4	11.6*	1.2*	2.6
Cc1cccn2c(=O)c3cc(C(=O)NCCc4ccccc4)sc3nc12	1.3	4.8	2.6	0.4	1.0*	0.4
CCOc1ccc(N2C(=O)c3cccnc3C2Nc2ccc(F)cc2)cc1 (configuration not stated)	-0.6	1.2	9.2	1.1	-0.5	-0.3
Cc1nc2ccc(NC(=O)Cc3cccc(F)c3)cc2s1	0.0	0.4	-2.1	0.3	-1.3	1.3
Cc1ccc(CSCC(=O)Nc2ccc(F)cc2)cc1	0.3	-0.4	67.7*	1.9	-0.2	0.1
Cc1ccc(-c2cnc(SCCNC(=O)c3ccco3)[nH]2)cc1	-0.1	-1.4	61.0*	-1.9	-1.3	0.6
COc1cc(Br)cc(/C=N/NC(=O)Cc2ccc(C(F)(F)F)cc2[N+](=O)[O-])c1O	0.9	-0.4	50.5*	0.8	-0.5	-0.5
Cc1sc2ncnc(N3CCC(C(=O)Nc4ccc(Cl)cc4Cl)CC3)c2c1C	-0.5	-1.4	2.5	4.3	-1.1	0.5
COC(=O)c1ccc(COc2ccc(/C=N/Nc3nc(C)cc(=O)[nH]3)cc2)cc1	5.8*	1.7	9.1	5.3	-0.9	0.8
CC(=O)c1sc(NC(=O)c2ccc(C)c(C)c2)nc1C	6.2*	2.0	6.2	13.0*	-1.2	2.3
Cc1ccc(Cn2nc3c(cc2=O)CCc2ccccc2-3)cc1	-0.1	0.6	1.4	-0.4	-2.0	-1.9
CCC(=O)Oc1ccc(-c2nc(-c3cccnc3)no2)cc1	1.7	1.7	-1.7	10.6*	-0.6	1.2
CN(C)CCNC(=O)c1cc2c(=O)n(C)c3ccccc3c2n1C	4.0	5.4	25.4	-0.8	-0.5	0.4
O=C1CCCN1CCCNCC(O)c1ccccc1 (configuration not stated)	-0.1	-0.4	-0.8	-0.8	-1.5	0.2
COc1ccc(C)cc1NC(=O)C(OC(=O)c1cnccn1)c1ccccc1 (configuration not stated)	-0.7	-1.8	32.2	-0.8	-0.6	0.8
O=C(O)c1cccc(COc2ccc(CO)cc2Cl)c1	-5.5	1.8	-3.5	0.7	-0.5	3.6*
COc1ccc(C(=O)n2cc(C(C)=O)c3ccccc32)cc1	2.7	0.0	10.9	2.2	-0.7	-0.7
O=c1nc2c(O)cccn2c2c1c(=O)[nH]c1ccccc12	1.0	3.3	.	-1.5	-0.7	1.0
CCOC(=O)c1cc(-c2ccccc2)nc2ccc(C)cc12	3.7	0.0	2.3	2.2	0.0	-0.4
Nc1[nH]c(C(=O)c2ccc(Br)cc2)c(-c2ccc(Cl)cc2Cl)c1C(=O)NCCc1c[nH]c2ccccc12	.	0.7	.	1.2	1.1*	0.5
O=c1cc(-c2ccco2)oc2ccccc12	2.6	-0.3	.	1.0	-1.0	0.5
C=CCn1cnc2c(nnn2-c2cc(C)cc(C)c2)c1=O	-0.4	-2.1	10.1	0.2	-1.8	-0.4
Cc1ccccc1NC(=O)N1C2CCC1CC(O)(c1cccnc1)C2 (configuration not stated)	0.5	-0.5	-1.0	1.5	-1.6	-0.4

Assay outcomes from PubChem BioAssay.
